The record followed here is ChEMBL document CHEMBL3988442, “University of Dundee, Small-Polar-MMV Screening Library” (2021).

About 13,000 (27%) of roughly 48,000 compounds showed an effect of 50% or more. The list shows a part of the results.

For the assay, the system named is Wolbachia pipientis. Put plainly: Anti-Wolbachia Cell-Based Screen. Type of assay: functional. More on the design: scale not given: in the data most compounds retested in dose-response had high values. As to conditions: 5 µM.
On to `O=C(Nc1ccccc1)c1ccc(NCc2ccccc2CO)nn1`, for which the “Percent Effect” value is listed as -18.51%. Regarding `O=C(NCCCOC1CCOC1)NC(C1CC1)C1CC1` (stereo not drawn), the “Percent Effect” value is reported as -5.056%. The same measure for `O=C(NCCn1ccnc1)c1cc(Br)c[nH]1`: -7.332%; for `CCN1CCN(C)C(=O)C12CCN(Cc1csc(C)n1)CC2.O=C(O)C(F)(F)F`: 113.1%. The same measure for `CCc1nc(C)c(CN2CCOC(Cc3cccc4ccccc34)C2)[nH]1` (stereo not drawn): 10.02%. Regarding `CN(c1ccc(CNc2ccc(Cl)cn2)cc1)S(C)(=O)=O`, the “Percent Effect” value was 3.879%. As for `Cc1cc(CN2CCc3nn(C)c(=O)cc3C2)no1`, the figure is -29.82%; as for `O=C(c1ccc(-n2ccnc2)cc1)N1CCCC1`, 15.67%.

For the molecule `CNC(=O)c1cccc(CCNC(=O)N2CCc3ccccc3C2)c1`, the “Percent Effect” value was 1.406%. As for `CN(Cc1cccc(-n2cccn2)c1)c1cc(N2CCCC2)nc(N)n1`, the figure is 13.85%; as for `CS(=O)(=O)N1CCC(O)(Cn2c(C3CC3)nc3ccccc3c2=O)CC1`, -5.897%.

`CC1CCN(C(=O)[C@H]2C[C@@H]3CCN(CC4CCOCC4)C[C@H]3O2)CC1.O=C(O)C(F)(F)F`: the “Percent Effect” value is given as -1.273%.

As to `CC(=O)NCCC1CCCCN1S(=O)(=O)c1cccc(Cl)c1` (stereo not drawn), the “Percent Effect” value is listed as 153.7%. The same measure for `CCS(=O)(=O)N1CCCn2c(nc(CN3CCCC3)cc2=O)C1`: 124.6%; for `Cc1nnc(NCCc2nc3ccc(F)cc3n2C)c(C#N)c1C`: -11.69%. The same measure for `O=C(C1CCSCC1)N1CCC2(CC1)COC(COCC1CC1)C2` (stereo not drawn): 0.4038%; for `CC(C)c1cc(C(=O)N(C)C(C)c2nccs2)no1` (stereo not drawn): -2.417%. For the molecule `Cn1cc(C(=O)N2CCCC2CCc2ccccc2)cn1` (stereo not drawn), the “Percent Effect” value is 11.22%. The same measure for `CS(=O)(=O)N1Cc2ccccc2CC2(CCN(Cc3ccccc3)C2)C1` (stereo not drawn): 126.9%; for `CC(=O)NCC1CCN(c2ccnc3ccc(Br)cc23)CC1`: 3.515%. As for `COc1ccsc1C(=O)NCCNc1ccccc1`, the figure is -8.97%; as for `CC(=O)C(C)CC(=O)N(Cc1cccc(C)c1)C(C)C` (stereo not drawn), -23.01%; as for `COc1cccn(CC(=O)N(C)CCSC)c1=O`, -16.92%.

With `COCC1CN(Cc2c(C)noc2C)Cc2cn(C)nc21` (stereo not drawn), the “Percent Effect” value is reported as 8.994%. As for `C1CC(N2C[C@@H]3COC[C@]3(COCC3CCOCC3)C2)C1.O=C(O)C(F)(F)F`, the figure is 101.5%; as for `Cc1nc(CSCCC(=O)NCCNC(=O)OC(C)(C)C)cs1`, -7.243%. The same measure for `COc1ccccc1CN1C[C@@H]2CN(C(C)=O)CCO[C@@H]2C1.O=C(O)C(F)(F)F`: 111.4%.

Take `O=C(Cc1cccc(Cl)c1)Nc1cnccc1SCCCO`: the “Percent Effect” value was 7.035%. The same measure for `CCCc1n[nH]c(C2CN(C(=O)c3cccc4[nH]ncc34)CCO2)n1` (stereo not drawn): 117.3%; for `Cc1ccccc1SCC(=O)Nn1cnnc1`: -2.526%; for `Cn1nc2c(cc1=O)CN(CC1CCCCO1)CC2` (stereo not drawn): 1.26%. `O=C(NCc1ccc(OCC2CC2)nc1)Nc1c(F)cccc1F`: the “Percent Effect” value is listed as -3.933%. For the molecule `COc1cc(C(=O)N2CCCC(CNS(C)(=O)=O)C2)cc(OC)c1C` (stereo not drawn), the “Percent Effect” value is 0.06204%. The same measure for `COCCN1CCCC1c1nccnc1Nc1nc(C)cs1` (stereo not drawn): -1.129%; for `Cc1nc(CCN2CCC(Oc3ccccc3F)CC2)c(C)s1`: 0%; for `O=C(Nc1ccccc1-c1ccccc1)N1C[C@@H]2CNC[C@]2(C(=O)O)C1`: -1.582%. Take `COCCn1ccnc1-c1cc(CN2CCCCC2)cs1`: the “Percent Effect” value is reported as -8.994%. As to `COCc1nnc2n1CCN(Cc1ccoc1)C2.O=C(O)C(F)(F)F`, the “Percent Effect” value is reported as -3.646%. The same measure for `CN1CCCCC(C2CCN(S(=O)(=O)c3cn(C)cn3)CC2)C1=O` (stereo not drawn): 106.2%; for `CCOc1ccc(CN2CCCC(c3nn(C)c(=O)n3CC)C2)cn1` (stereo not drawn): 24.07%. As for `O=C(O)c1cc(S(=O)(=O)Nc2ccc(F)cc2F)cc2c1OCCO2`, the figure is 104.7%. Take `Cc1nn(C)c(C)c1-c1cnc(CC2CCNC2)cn1` (stereo not drawn): the “Percent Effect” value is listed as 90.84%. As for `Cc1cc(C)c2cc(CNCCCN3CCOCC3)c(=O)[nH]c2c1`, the figure is 97.61%; as for `O=C(NCC1CCS(=O)(=O)C1)c1ccc(NC(=O)c2ccco2)cc1` (stereo not drawn), 100.2%. With `NCc1ccnc(Oc2ccccc2)c1`, the “Percent Effect” value was 91.83%. `Cc1occc1C(=O)N1Cc2nccn2CC(CN(C)C)C1.O=C(O)C(F)(F)F` (stereo not drawn): the “Percent Effect” value is given as 7.658%. As to `Cc1nc(CN(C)C2CCN(CCc3cccs3)C2)no1` (stereo not drawn), the “Percent Effect” value came to 100.8%.

In the case of `O=C(CC1CC1)N1CC[C@@H]2[C@H](CC1)N(Cc1cccnc1)CCS2(=O)=O.O=C(O)C(F)(F)F.O=C(O)C(F)(F)F`, the “Percent Effect” value was found to be 93.65%. As to `CCC(C)C(=O)NCc1cc(Br)c(OC)c(OC)c1` (stereo not drawn), the “Percent Effect” value stood at -3.921%. As for `O=C1OC2(CCNCC2)CN1CC(=O)N1CCCC1c1ccco1` (stereo not drawn), the figure is -0.7494%. As to `O=C(Nc1nncs1)N1CCC(CCO)CC1`, the “Percent Effect” value was found to be -8.889%. Consider `O=C(NCc1nn(-c2ccccc2)c2c1CCC2)NC1CC1`, for which the “Percent Effect” value is listed as -2.781%. The same measure for `O=C(NCc1ccc(Cl)cc1Cl)NCC1(O)CCSC1` (stereo not drawn): -14.06%; for `Cn1ccc(C(=O)NCc2ccc(Cn3ccnc3)cc2)cc1=O`: -4.475%. As to `CCOc1ccccc1NC(=O)CN(C)Cc1ccccc1Cl`, the “Percent Effect” value was 6.554%. In the case of `Cc1ncsc1CCN(C)C(=O)c1ccc(Cn2cnnn2)cc1`, the “Percent Effect” value is reported as -0.04633%.

As to `COCc1nnc(-c2cccc(C(=O)N(C)CC(C)(C)C)c2)o1`, the “Percent Effect” value is recorded as 1.349%. For `Fc1ccc(-c2nnc(CN3CCn4c(nnc4C4CC4)C3)o2)cc1`, the “Percent Effect” value was -8.144%. In the case of `Cc1ccc(C(=O)N2CCCn3nc(CCC(=O)O)cc3C2)cc1Cl`, the “Percent Effect” value is 11.92%. As for `O=C(CN1CCCC1Cn1cccn1)NCCOc1cccc(F)c1` (stereo not drawn), the figure is 99.45%. The same measure for `Cc1ccccc1N1CCN(C(=O)Cc2ccc3c(c2)OCO3)CC1=O`: -22.32%; for `COc1cccc(CN2CC(O)CN(C(=O)C3CC3)CC2=O)c1OC` (stereo not drawn): 103.4%; for `Cn1cc(NC(=O)NC2CCCN(c3ccccc3Cl)C2=O)cn1` (stereo not drawn): -13.39%.
